Screening results deposited in PubChem BioAssay by National Center for Advancing Translational Sciences (NCATS).
Rows were chosen to be rich in hits. Some 6.1% of all compounds tested hit in one or more screens of this group.
HepG2 tox: kills HepG2 cells in TGF-b inhibitor counter-screen. HepG2 CAGA-GFP viability, ATP luminescence, 18 h. Potency, µM (highest dose often 46.1 µM), for inactives: at the top dose activity change, negative = cytotoxicity, actives largely listed as cytotoxic. 0.76% of 410,000 active. AID 588856
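HepG2 CAGA-GFP cells (1000/well, DMEM with 1% FBS) received compound, then TGF-beta at 500 pg/mL final, and were incubated 18 hours at 37 degrees C. Viability was read by CellTiter-Glo luminescence. Media-only wells were set as complete cell-killing and DMSO as no toxicity.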
TGFb SMAD3 inh: inhibitors of TGF-b signaling; 1.2% of 410,000 active; Potency, µM (top dose mostly 46.1 µM), for the others: top-dose activity, negative = inhibition, actives largely listed as inhibitors; HepG2 CAGA-GFP TGF-b/SMAD3 reporter, GFP fluorescence, 18 h; TGF-beta stimulated, 500 pg/mL final; note: % is set by controls: 0 for no effect and ±100 for the full control effect; nearly all actives have a fitted effect of over 65% in size
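Cell-based qHTS in HEPG2 carrying a CAGA-GFP Smad reporter; compounds added before 500 pg/mL final TGF-beta, 18 h incubation at 37 degrees C, GFP fluorescence quantified per cell by imaging cytometry.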
ATXN viability: cell viability loss in ATXN counter-screen; Potency, µM (top dose mostly 56.7 µM), hits mostly cytotoxic; 0.49% of 400,000 active; AID 651635; S2 cells (HEK-293 line with an ATXN2-luciferase reporter) viability, CellTiter-Fluor protease fluorescence, 24 h; note: nearly all actives have a fitted effect of over 40% in size
RORg inh: ROR gamma (mouse) transcription inhibition; Drosophila S2 Gal4-RORgamma UAS-luciferase reporter, 20 h; Potency, µM (series often up to 53.6 µM), without a hit: at the top dose activity change, negative = inhibition, usual class: inhibitors; 5.4% of 310,000 active; AID 2551; note: % is set by controls: 0 for no effect and ±100 for the full control effect; nearly all actives have a fitted effect of over 60% in size
Target sequence (P51450 whole entry, looked up, the tested form may be a part): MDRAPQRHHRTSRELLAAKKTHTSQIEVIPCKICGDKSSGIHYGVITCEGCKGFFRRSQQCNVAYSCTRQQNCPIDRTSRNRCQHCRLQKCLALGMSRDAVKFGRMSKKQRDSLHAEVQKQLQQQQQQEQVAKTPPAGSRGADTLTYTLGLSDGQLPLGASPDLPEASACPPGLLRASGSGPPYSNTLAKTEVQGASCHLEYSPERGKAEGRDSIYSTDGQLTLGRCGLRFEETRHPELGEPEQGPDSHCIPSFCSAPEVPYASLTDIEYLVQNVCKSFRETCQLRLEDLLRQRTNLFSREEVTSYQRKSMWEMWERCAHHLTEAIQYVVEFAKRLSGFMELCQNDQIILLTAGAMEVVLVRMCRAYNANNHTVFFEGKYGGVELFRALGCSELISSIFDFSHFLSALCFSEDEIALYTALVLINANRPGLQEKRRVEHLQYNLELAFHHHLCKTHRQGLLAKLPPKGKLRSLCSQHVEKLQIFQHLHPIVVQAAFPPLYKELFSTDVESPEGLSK
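Compounds are pin-transferred onto Drosophila Schneider cells expressing a copper-inducible Gal4–ROR gamma transactivation domain fusion. After 1 hr, copper sulfate is added to 700 uM final; luciferase is read 20 hr later.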
VP16 counter: counter-screen for ROR gamma inhibitors: Gal4-VP16 reporter; 3.5% of 310,000 active; Potency, µM (doses to about 53.6 µM), inactives show top-dose activity, negative = inhibition, most hits filed as inhibitors; Drosophila S2 Gal4-VP16 UAS-luciferase, luminescence, 20 h; AID 2546;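 note: Gal4-VP16 expression switched on by copper sulfate through the metallothionein promoter; % is set by controls: 0 for no effect and ±100 for the full control effect; nearly all actives have a fitted effect of over 50% in size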
ATXN2 expr inh: ATXN2 expression inhibition. HEK-293 ATXN2-luciferase reporter, luminescence, 24 h. Potency, µM (titrated, usually from 57 µM), without a hit: at the top dose activity change, negative = inhibition, actives largely listed as inhibitors. 0.72% of 360,000 active; note: % is set by controls: 0 for no effect and ±100 for the full control effect; nearly all actives have a fitted effect of over 55% in size
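ATXN2-luciferase reporter cells (luciferase flanked by upstream and downstream ATXN2 gene portions) were treated 24 h at 37 °C with compounds at up to 57 uM. SteadyGlo luminescence gave expression; GF-AFC fluorescence gave viability.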
The depositor's hits bear a star; i = inactive; ? = inconclusive; . = no result given; [ ] = another dose, or the depositor's remark. Calls come from the whole dose curve; as a rule, active = well fitted curve in the direction sought with a large enough effect; inconclusive = small, poorly fitted or top-dose-only effect, or another doubt; inactive = no such curve, though single readings can be large; an effect the other way counts as inactive or inconclusive. Potency is the fitted concentration of half-maximal effect.

SMILES	HepG2 tox	TGFb SMAD3 inh	ATXN viability	RORg inh	VP16 counter	ATXN2 expr inh
COCCNC(=O)c1c(-c2ccccc2)c(-c2ccccc2)nn(C)c1=O	3%	-3%	.	.	.	.
Cc1cccc(C)c1OCC(=O)NCC1(N(C)C)CCCCC1	3%	1%	i	.	.	-4%
Fc1ccc(Oc2nc(-c3ccccn3)nc3ccccc23)cc1	-10%	?	i	0.71µM*	2.5µM*	-23%
COc1ccc(-c2n[nH]c(C)c2-c2ccc(Cl)cc2)c(O)c1	-83%	?	i	4µM*	7.1µM*	-36%
COc1ccc(-c2c(C#N)c(SCC(=O)Nc3ccc(Br)cc3)nc(C)c2C(=O)Nc2ccccc2)cc1	-4%	0%	?	.	.	0%
Cc1nn(C)cc1/C=N/NC(=O)C1(O)c2ccccc2-c2ccccc21	-5%	9%	i	-21%	3.5µM*	-1%
C[C@H](NC(=O)c1nc[nH]c1C(=O)NC(c1ccccc1)c1ccccc1)C(=O)OCc1ccccc1	-13%	?	?	?	35µM*	-20%
Cc1nc(Nc2ccccc2)sc1C	-11%	0%	i	3.5µM*	13µM*	30%
S=c1[nH]nc(-c2cc3c(s2)-c2ccccc2CC3)o1	-2%	7%	.	5µM*	10µM*	28%
COc1ccc(/C=N/n2c(-c3cccs3)n[nH]c2=S)cc1	-60%	31%	i	2.8µM*	?	-13%
COc1cc(N)c(NC(=O)/C=C/c2nc3cc(OC)c(OC)cc3[nH]2)cc1OC	-2%	12%	.	.	.	.
CCN(CC)c1ccc(N=Nc2nn(C)c(C)c2[N+](=O)[O-])cc1	-6%	3%	13µM*	5µM*	?	0%
Cc1ccc(-n2nc3ccc(NC(=S)NC(=O)/C=C/c4ccco4)cc3n2)cc1	1%	-7%	i	3.2µM*	?	3%
CCOC(=O)N1CCN(S(=O)(=O)c2ccc(C(=O)Nc3nnc(C)o3)cc2)CC1	8%	5%	i	?	?	-9%
COc1ccc(Cc2n[nH]c(=S)n2Cc2ccccc2)cc1Cl	-48%	-10%	i	-5%	-3%	-26%
CCN(CC)CCNC(=O)c1ccc(NC(=O)c2cn(-c3ccc(F)cc3)nc2-c2cccc(OC)c2)cc1	i	?	28µM*	?	?	?
CO/N=C/c1ccc(N2CCN(C(=O)c3ccc(F)cc3)CC2)c([N+](=O)[O-])c1	-13%	-1%	i	?	8.9µM*	-19%
CC(=O)OC[C@@H]1O[C@H](CCO/N=C(\C)CCN2CCCCc3nc(C)c(C)cc32)C=C[C@@H]1OC(C)=O	.	.	.	-11%[10 µM]	2%[10 µM]	.
O=C(NC(=S)NC1CC1)c1cccnc1	18%	-22%	i	5.6µM*	?	4%
O=C(Nc1ccc(Cl)cc1Cl)c1cc(S(=O)(=O)NCc2ccc3c(c2)OCO3)ccc1F	-40%	?	.	.	.	.
COc1ccc(C2C(C(=O)Nc3ccccc3)=C(C)Nc3nc(-c4ccc(Cl)cc4)nn32)cc1 (stereo not given)	-31%	-5%	i	.	.	-31%
COc1cc(/C=C/c2nc3ccccc3nc2/C=C/c2cc(OC)c(OC)c(OC)c2)cc(OC)c1OC	-9%	3%	.	.	.	.
CCCCNc1c(-c2cccc(SC(C)CC)c2)nc2ccc(Cl)cn12 (stereo not given)	-20%	?	i	.	.	0%
COc1ccc(C(CC(=O)c2ccc(O)cc2)S(=O)(=O)c2ccc(C)cc2)cc1 (stereo not given)	-36%	-7%	i	1.8µM*	10µM*	74%
CCC(=O)N1c2ccccc2CC1C(=O)NCc1cccc(C)c1 (stereo not given)	-21%	-16%	i	.	.	-3%
Cc1c(C(=O)NC(=S)Nc2ccc(NC(=O)c3cccs3)cc2)oc2ccccc12	3%	?	i	?	?	4%
CN1CCN(S(=O)(=O)c2ccc(NC(=S)NC(=O)c3ccc(Cl)cc3)cc2)CC1	-14%	1%	?	3.2µM*	?	-17%
O=S(=O)(NCc1ccc(Cl)cc1)c1ccc2[nH]c3c(c2c1)CCCC3	16µM*	16µM*	?	.	.	?
